This excerpt belongs to a sample that is enriched for hits.
TTR transcr act: increases transthyretin transcription | SH-SY5Y TTR promoter Gaussia luciferase, luminescence; 100% = recombinant luciferase protein wells | activation, % at 16.7 µM | 1.3% of 92,000 active | AID 1117267;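 active = activation above the mean of all tested compounds plus 3 SD, cut at about 9.5% in these data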;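 also: cells exposed to compounds for one day before reading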
TTR inh HuH7: decreases TTR transcription in HuH7 cells in activator counter-screen; shares compounds with TTR transcr act; HuH7 TTR promoter-Gaussia luciferase reporter, luminescence; 4% of 1,100 active; inhibition, % at 16.7 µM;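 active = average inhibition above the solvent-only control wells' mean plus 3 SD, cut at about 15% in these data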;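 also: inhibitors lower well luminescence so higher value means more inhibition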
TTR act confirm: confirmation of human transthyretin transcription activators. shares compounds with TTR transcr act. activation, % at 16.7 µM. SHSY5Y TTR promoter Gaussia luciferase, luminescence; 100% = purified Lucia enzyme wells, no cells. 1,100 tested, under 10 active;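 active = mean activation above a set limit taken from the earlier primary screen, cut at about 11% in these data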
A number is an active result; i = inactive.

SMILES	TTR transcr act	others
COC(=O)[C@]12C[C@H](CC(=O)NCc3ccccc3)C(=O)N(CCc3ccc(OC)c(OC)c3)C1=C[C@H](C(C)C)O[C@@H]2C1CC1	i
Cn1c(CNC(=O)c2cccs2)n[nH]c1=S	i
COc1cc(CN2CCCC(CO)(Cc3ccccc3)C2)ccc1O (stereo not given)	i
CC(C)c1ccc(NC2CCCN(C(=O)c3cccs3)C2)cc1 (stereo not given)	11.3	TTR inh HuH7=i;TTR act confirm=i
COC(=O)CNC(=O)CN1C(=O)N(c2cccc(Cl)c2)C(N(O)C(=O)Nc2cccc(Cl)c2)C1(C)C (stereo not given)	10.1	TTR inh HuH7=i;TTR act confirm=i
C[C@@H]1CN([C@H](C)CO)C(=O)CCCn2nncc2CO[C@H]1CN(C)C(=O)c1cc(-c2ccccc2)on1	i
CC1(C)CC(=O)C(C=NCCN2CCN(C(=O)c3ccccc3)CC2)=C(O)C1	i
CCCC/C=C1/[C@@H](CC)N(Cc2ccc(OC)cc2OC)C2=N[C@H](c3ccccc3)CC(=O)N21	i
O=C(CCS(=O)(=O)c1ccc(Cl)cc1)N1CCN(c2ccc(F)cc2)CC1	i
O=C(NCc1nnc2c3ccccc3c(-c3ccccc3)nn12)c1ccccc1Cl	13.8	TTR inh HuH7=i;TTR act confirm=i
Cc1ccc(CN2CCCCC(NC(=O)c3cccc(C(F)(F)F)c3)C2=O)cc1 (stereo not given)	i
COc1ccc([N+](=O)[O-])c(OC)c1C(=O)NC(=O)Nc1nc(C)cc(C)n1	i
O=C(CCSc1ccccc1)NCC1CCCO1 (stereo not given)	15	TTR inh HuH7=i;TTR act confirm=i
COc1cccc(NC(=O)CN2C(=O)NC(CCc3ccccc3)C2=O)c1 (stereo not given)	i
CCOC(=O)CN1NC2(CCCCCC2)NC1=S	i
O=C(CN1C(=O)CCSc2ccc(S(=O)(=O)N3CCCC3)cc21)NCc1ccccc1Cl	i
CC1(c2cccc(Br)c2)NC(=O)N(CC(=O)Nc2ccc(N3CCCCC3)cc2)C1=O (stereo not given)	i
O=C1[C@H]2[C@@H](/C=C/c3ccccc3)N3C(=O)CN(CC4CC4)C(=O)[C@@]3(Cc3ccccc3)[C@H]2C(=O)N1c1ccccc1	i
COc1ccc(C=O)cc1-c1cc(C(C)=O)c2n(c1=O)CCC2	i
Cc1c(C(=O)O)cnc2cc(-c3ccc(Cl)cc3)nn12	i
C[C@@H]1CN([C@@H](C)CO)C(=O)CCCn2cc(nn2)CO[C@H]1CN(C)C(=O)Nc1ccc(N2CCN(C)CC2)cc1	i
COc1ccc(CNC(=O)/C=C/c2ccco2)cc1OC	12.6	TTR inh HuH7=i;TTR act confirm=i
C/C=C\C=C/C(=O)Nc1cccc(C2=NOC3(C2)C[C@H](C(N)=O)N(C(=O)CC)C3)c1 (stereo not given in full)	i
CCOC(=O)[C@H]1[C@H]2COc3ccccc3[C@@H]2N2C(=O)c3cc(Cl)ccc3NC(=O)[C@@]12C	i
CC(C)CN1C(=O)C[C@]2(C(=O)N(C)c3ccc(NC(=O)C(C)(C)C)cc32)C1c1ccccc1 (stereo not given in full)	i
SMILES	TTR transcr act	others
C=CCN(C(=O)[C@@H](CCCC)[C@@H](O)c1ccc2ccccc2c1)c1ccccc1	i
CC1=C(C#N)C(NC(=O)c2ccc(C)cc2)(C(F)(F)F)C(=O)N1 (stereo not given)	i
CCOC(=O)[C@@]12CCC3=C1N(CCC3)C(=O)[C@H](CC(=O)NCc1ccc(C)o1)C2	i
Cc1cc(C(=O)C(C)Sc2cccc[n+]2[O-])c(C)n1-c1ccc(Cl)cc1 (stereo not given)	i
CCCCNC(=O)Cn1cnc2c(cnn2-c2ccc(C)c(C)c2)c1=O	i
CCCCN1CCS(=O)(=O)N(Cc2cn(Cc3ccccc3Br)nn2)C(C(=O)OC)C1 (stereo not given)	i
CN(C)NC(=O)c1cccc(Cl)c1	i
Cc1ccccc1NCC(=O)N/N=C/c1ccc[nH]1	16.1	TTR inh HuH7=i;TTR act confirm=i
O=C(CN1CCCC(O)C1)N1c2ccccc2Sc2ccc(C(F)(F)F)cc21 (stereo not given)	i
c1ccc2cc(Cn3ccc4ccc(-c5ccc6cc[nH]c6c5)cc43)ccc2c1	i
C/C(=N\NC(=O)c1c[nH]c2ccccc12)c1ccco1	i
O=C(OCc1ccccc1)[C@H](Cc1ccccc1)NC(=O)[C@@H]1CC=C[C@@H]2CCN(C3CCCCC3)C(=O)[C@@H]21	i
CC1CN(CC(=O)c2c(N)n(Cc3ccccc3)c(=O)n(C)c2=O)CC(C)O1 (stereo not given)	i
Cc1ccccc1CN1CCCCC(NC(=O)C2CCCCC2)C1=O (stereo not given)	i
COc1ccccc1NC(=O)Cc1noc(CSc2nnc(N)s2)n1	11	TTR inh HuH7=i;TTR act confirm=i
COC(=O)c1cccc(Cn2ccc3ccc(-c4ccc5ccn(C(=O)C6CC6)c5c4)cc32)c1	i
COc1ccc(CCNC(=O)Cn2cnc3c(nnn3Cc3ccccc3F)c2=O)cc1OC	22	TTR inh HuH7=i;TTR act confirm=i
CC/C(=N\NC(=O)Cc1ccc(Br)cc1)c1cccs1	42	TTR inh HuH7=i;TTR act confirm=i
Cc1nc(C)c(-c2ccc(SCc3ccccc3C)nn2)s1	16	TTR inh HuH7=i;TTR act confirm=i
CCCCCCCCN1C(=O)[C@@H](CC(=O)N2CCN(C(=O)OCC)CC2)C[C@@]2(C(=O)OC)C1=C[C@H](C(C)C)O[C@@H]2C1CC1	i
C[C@H]1[C@@H](OC(=O)Oc2ccc([N+](=O)[O-])cc2)CC[C@@]23CCCN2C(=O)CCC[C@@H]13	i
O=C(CN1C(=O)S/C(=C\c2ccccn2)C1=O)Nc1ccc(F)cc1	i
O=C(CN1C(=O)CSc2ccc(S(=O)(=O)N3CCCCC3)cc21)NCc1cccnc1	11	TTR inh HuH7=i;TTR act confirm=i
CC1=C2NC(N)=[N+](Cc3ccc4c(c3)OCO4)CC2NOC1 (stereo not given)	i
O=C(NCCCc1ccccc1)OC1CC2CC1[C@H]1CCCCN1[C@H]2Cc1ccccc1 (stereo not given in full)	i
SMILES	TTR transcr act	others
O=C(CSc1nnc(CNC(=O)c2c(F)cccc2F)o1)Nc1ccc2c(c1)OCCO2	11	TTR inh HuH7=i;TTR act confirm=i
CCC(C)c1ccc(NC(=O)C2CCCN(c3ncccn3)C2)cc1 (stereo not given)	i
O=C(COc1c(Cl)cc(Cl)cc1Cl)N/N=C/c1ccc[nH]1	i
O=C(COc1ncnc2cc([N+](=O)[O-])ccc12)NC(=O)NC1CCCCC1	i
Nc1nnnn1/N=C/c1cc(Br)ccc1O	12	TTR inh HuH7=i;TTR act confirm=i
CC1CCCC(NC(=O)COC(=O)Cc2ccc(Cl)cc2)C1C (stereo not given)	i
Cc1ccccc1CN1CCCCC(NC(=O)c2ccccc2)C1=O (stereo not given)	i
Fc1ccc(CNCc2ccc3c(c2)OCO3)cc1	i
CCCCCn1nnnc1C1(C)CCCC(=O)N1Cc1ccco1 (stereo not given)	i
Cc1ccc(OCCn2c(CCNC(=O)c3ccc(F)cc3F)nc3ccccc32)cc1	i
COc1ccc(S(=O)(=O)N(C)C[C@@H]2Oc3ccc(NS(C)(=O)=O)cc3C(=O)N([C@@H](C)CO)C[C@H]2C)cc1	i
N/C(CCN1CCOCC1)=N/O	10	TTR inh HuH7=i;TTR act confirm=i
CCCCN(CCCC)CCCNC(=O)Cn1cc(C)c(=O)[nH]c1=O	i
O=C1NC(=O)N(Cc2ccccc2)CC1Br (stereo not given)	i
CCC(C)[C@H](NC(=O)N1CC(=O)Nc2ccccc21)C(=O)N[C@@H](Cc1c[nH]c2ccccc12)C(=O)O (stereo not given in full)	12	TTR inh HuH7=i;TTR act confirm=i
O=C1N2CCc3ccccc3C2CS(=O)(=O)N1Cc1ccc(F)cc1 (stereo not given)	i
O=C(OCC#CCSc1nnc(-c2cccs2)o1)c1ccc(F)cc1	i
CCOC(=O)c1c(C=O)c(C)n(Cc2ccc(Cl)cc2)c1C	i
CC(C)OC(=O)/C(=C\c1ccccc1)NC(=O)c1ccccc1	i
O=C1CSC(=S)N1c1ccccc1	i
O=C(NC1CCCCN(Cc2ccc(Cl)cc2)C1=O)c1cccc2nsnc12 (stereo not given)	i
CN(C)CCNCc1ccccc1OC1CCCC1	21	TTR inh HuH7=i;TTR act confirm=i
COC(=O)[C@]12C[C@H](CC(=O)NCCc3ccccc3OC)C(=O)N(CCc3ccc(OC)c(OC)c3)C1=C[C@H](COCc1ccccc1)O[C@@H]2C	i
O=C(OCC#CCSc1nnc(-c2cccc3ccccc23)o1)C1CC1	i
Cc1cccc(CN2C[C@]34C=C[C@@H](C[C@@H]3S2(=O)=O)O4)c1	i
COC(=O)[C@]12C[C@H](CC(=O)NCC3CCCCC3)C(=O)N(Cc3cccc4ccccc34)C1=C[C@H](COCc1ccccc1)O[C@@H]2C	i
Cc1ccccc1CN1CCCCC(NC(=O)c2cccc(C(F)(F)F)c2)C1=O (stereo not given)	i
CCn1c(NCc2ccc3c(c2)OCO3)nc2ccccc21	i

Compound activity as filed in PubChem.
